This note sets out measurements from PubChem BioAssay (NCI).

The panel holds about 83,000 compounds, 20% with a hit somewhere; the sample as a whole holds those more often.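 In brief: 96-well plates, 48 h treatment, single concentration, percent growth endpoint.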 A number with no mark means an inactive call. The source made the active and inactive calls. Rule for the calls: active = growth percent below 10; inactive = the rest.

The test system of this test is 786-0 renal. As to the kind of experiment: NCI-60 one-dose screen, 48 h (100 = growth as untreated, 0 = no growth, -100 = all killed). As to conditions: 10 µM unless noted.
Turning to `NCCNc1nc2ccccc2c2c(=O)c3cc(F)cc(Cl)c3sc12`, the growth is -90.4% (active).

Take `C=C1C(=O)O[C@H]2[C@H]1CC/C(COC(=O)/C=C\C(=O)O)=C\CC[C@@]1(C)O[C@@H]21`: the growth was 109%.

As to `COc1ccccc1C(=O)/C=C/c1ccccc1`, the growth was 101%.

Consider `Cn1cc([C@@H]2Nc3ccc4[nH]ncc4c3[C@H]3[C@H]4CCC(C4)[C@H]32)c(C(F)(F)F)n1`, for which the growth is 59.1%.

`N#Cc1c(N)nc2c(c1N)C(c1ccc(F)cc1)c1ccc(N)cc1O2` (centres undefined): the growth was 92.3%.

Turning to `O=C(CN1C=NC2C(N3CCOCC3)=NC=NC21)c1ccc(Br)cc1` (centres undefined), the growth is 103%.

As for `CCCCN1CCN(c2ccc3nc(-c4ccc5nc(-c6ccc(OCC)cc6)[nH]c5c4)[nH]c3c2)CC1`, the growth was 75.3%.

Take `CCN(CCO)CCNc1ccc(C)c2sc3cc(Cl)ccc3c(=O)c12`: the growth was -60.1% (active).

Regarding `Cc1nn(-c2nc3ccccc3[nH]2)c2c1C(c1ccc(OCC(N)=O)cc1)CC(=O)N2` (centres undefined), the growth was 104%.

In the case of `COC(=O)/C(CCC=C(C)C)=C1\[C@@H](OC(C)=O)C[C@@]2(C)[C@H]1C[C@@H](O)[C@H]1[C@@]3(C)CC[C@H](NCCO)[C@@H](C)[C@@H]3CC[C@@]12C`, the growth was 98.7%.

Take `CCCc1c(C)c2sc(=O)[nH]c2[nH]c1=O`: the growth was 109%.

Turning to `O=C(/C=C/c1ccc(Cl)cc1)c1ccc(Nc2nc(NCCO)nc(Nc3ccc(Cl)cc3)n2)cc1`, the growth was 26.9%.

With `COc1cccc2c(=O)c3c(sc12)c(NCCCNCCO)nc1ccccc13`, the growth is 56.3%.

Consider `CCCCc1ccc(NS(=O)(=O)c2cc3c4c(c2)CCN4C(=O)CC3)cc1`, for which the growth was -1.95% (active).

Regarding `O=C1/C(=C/c2ccc(O)cc2)COc2ccc(O)cc21`, the growth is 109%.

Consider `Cc1cc(Nc2ccc(OCc3ccccc3)cc2)nc2cc(O)ccc12`, for which the growth was 72.2%.

As for `O=C(c1nc2ccccc2[nH]1)C1[C@@H](c2cccc(O)c2)C2CC3CCCCC3N2[C@@]12C(=O)Nc1cc(Cl)ccc12` (some centres undefined), the growth is 35.2%.

As for `O=c1oc2ccc(Br)cc2c(=O)n1-c1ccc(Br)cc1F`, the growth was 1.72% (active).

Take `O=C(/C=C/c1ccc(C(F)(F)F)cc1)c1ccc(Nc2nc(NCCO)nc(N3CCOCC3)n2)cc1`: the growth is -2.96% (active).

Consider `C#CCn1cc(C=C2C(=O)N(C)C(=O)N(C)C2=O)c2cc(Cl)ccc21`, for which the growth was 111%.

Turning to `COc1ccc(/C=C2/SC(=O)N(CC(=O)N3CCN(c4cc5c(cc4F)c(=O)c(C(=O)O)cn5C4CC4)CC3)C2=O)cc1`, the growth is 97.3%.

As to `CCOC(=O)C1=C(C)N=c2s/c(=C\c3ccccc3O)c(=O)n2C1c1ccc(OC)c2ccccc12` (centres undefined), the growth is 36%.

As to `Nc1ccc(-c2ccc(-c3ccccc3N)c3[nH]c4ccccc4c23)cc1`, the growth is 46%.

On to `CCOC(=O)c1c2c(n3cccc(Cl)c13)C(=O)c1ncccc1C2=O`, for which the growth was 73.9%.

Regarding `O=C(Nc1ccc(C23CC4CC(CC(c5ccccc5)(C4)C2)C3)cc1)c1cccs1`, the growth is 78.7%.

Turning to `Cc1ccc2sc3c(NCCCNCCO)nc4ccccc4c3c(=O)c2c1`, the growth was 54%.

With `COc1ccccc1N1CCN(C(CNS(=O)(=O)c2ccc(Cl)cc2)c2cccnc2)CC1` (centres undefined), the growth is 42.4%.

Consider `CCn1c(-c2nonc2Nc2ccc(OC)cc2)nc2ccccc21`, for which the growth was 95.1%.

Take `O=C(Nc1ccc(N2CCNCC2)cn1)c1[nH]ncc1Nc1ncnc2sc3c(c12)CCC3`: the growth was -85.5% (active).

In the case of `O=C(/C=C/c1cccc(Cl)c1)OCc1ccc2cc1OCC#C/C=C\C#CCO2`, the growth was 100%.

`C[n+]1c2ccccc2nc2ccc(NCCO)cc21`: the growth was 80.8%.

Turning to `Nc1nc2c(ncn2[C@@H]2O[C@H](CS)[C@@H](O)[C@H]2O)c(=O)[nH]1`, the growth is 106%.

As to `Cn1c(C(=O)c2cccc3ccccc23)nc2ccccc21`, the growth was 5.77% (active).

As to `CC/C(=C(\CC)c1ccc(OCC[N+](C)(C)C)cc1)c1ccc(OC)cc1`, the growth is 91.1%.

With `O=C(Nc1ccc(F)cc1F)c1cc(I)ccc1O`, the growth is 12.3%.

Regarding `CC(C)Cn1c2c(c(=S)[nH]c1=O)CCC2`, the growth was 104%.

With `CNCCNc1nc2ccccc2c2c(=O)c3cccc(C)c3sc12`, the growth is 57.3%.

Turning to `COC(=O)c1c2c(c(C)[n+]([O-])c1C)C(=O)C(NCc1ccc(F)c(F)c1)=CC2=O`, the growth is 48.2%.

`O=C(Cn1cc(COc2ncnc3c2cnn3-c2ccccc2)nn1)Nc1ccccn1`: the growth was 104%.
